{"source": "PubChem BioAssay (NCI)", "note": "Compounds without any hit were thinned out: in the full panel of roughly 83,000, 20% have a hit.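 Assay: single dose, 48 h. Readout: percent growth (0 = no net growth; negative = cell death). Active: <10.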 Calls of active or inactive are those of the source.", "data": [{"tested_on": "MCF7 breast", "assay": "NCI-60 one-dose screen, 48 h (100 = growth as untreated, 0 = no growth, -100 = all killed)", "conditions": "10 µM unless noted", "values": [{"molecule": "NC(=O)NN=C(C1CC1)C1CC1", "growth": "92.9% (inactive)"}, {"molecule": "c1ccc(-c2nn[nH]n2)c(-c2ccc(CN3CCN(c4nsc5ccccc45)CC3)cc2)c1", "growth": "85.6% (inactive)"}, {"molecule": "O=C(/C=C/c1ccc(Cl)cc1)c1ccccc1", "growth": "24.1% (inactive)"}, {"molecule": "O=C1OCCCCCCCCCC#Cc2ccccc21", "growth": "164% (inactive)"}, {"molecule": "NC(N)=N/N=C(/c1ccccc1)c1ccc(Cl)cc1", "growth": "11.3% (inactive)"}, {"molecule": "CC1(C)OC(=O)C(=Cc2ccccc2Br)C(=O)O1", "growth": "102% (inactive)"}, {"molecule": "CCOC(=O)/C(=C/c1ccccc1)C(=O)c1ccccc1", "growth": "41.1% (inactive)"}, {"molecule": "Cc1c(NCc2nnc3n(Cc4ccccc4)c(=O)c4c5c(sc4n23)CCCC5)c(=O)n(-c2ccccc2)n1C", "growth": "85.1% (inactive)"}, {"molecule": "C/C(=N/N=C(N)N)c1ccc(N)cc1", "growth": "81.3% (inactive)"}, {"molecule": "COc1cc2c(-c3nc4cc(Cl)c(F)cc4s3)cc(=O)oc2c(C)c1OC", "growth": "-57.8% (active)"}, {"molecule": "Cn1c(=O)c2nc(SCc3ccccc3)n(C)c2n(C)c1=O", "growth": "106% (inactive)"}, {"molecule": "O=C(/C(=C/c1ccc([N+](=O)[O-])cc1)c1ccccc1)c1ccccc1", "growth": "26.4% (inactive)"}, {"molecule": "Cc1cc2c(C#N)n3c(c2cc1C)C(=O)C(c1ccccc1)Oc1ccccc1-3", "note": "(stereo not given)", "growth": "68.2% (inactive)"}, {"molecule": "Cc1ccc(C(C)C)cc1NC(=O)Nc1ccc([N+](=O)[O-])cc1", "growth": "-10.2% (active)"}, {"molecule": "CC/C=C\\C=C/C(=O)N/C=C/CC1Cc2cccc(O)c2C(=O)O1", "note": "(stereo not given)", "growth": "67.3% (inactive)"}, {"molecule": "Cc1cc(N2CCOCC2)nc(N2CCOCC2)n1", "growth": "90.7% (inactive)"}, {"molecule": "COc1cc(OC)c2cc(C(=O)O)c(=O)oc2c1", "growth": "94.2% (inactive)"}, {"molecule": "COc1cc(/C=C/C(=O)c2c(-c3ccc(F)cc3)nc3sc(C)nn23)cc(OC)c1OC", "growth": "14.3% (inactive)"}, {"molecule": "N#Cc1ccc(NC(=O)Nc2ccc(Oc3ccc(NC(=O)Nc4ccc(C#N)cc4)cc3)cc2)cc1", "growth": "20.5% (inactive)"}, {"molecule": "COc1cc2c(C#N)n3c(c2cc1OC)C(=O)C(c1ccccc1)Oc1ccccc1-3", "note": "(stereo not given)", "growth": "93.9% (inactive)"}, {"molecule": "O=C(/C(=C/c1cccc([N+](=O)[O-])c1)c1ccccc1)c1ccccc1", "growth": "26.7% (inactive)"}, {"molecule": "NS(=O)(=O)c1ccc(NC2=C(Cl)C(=O)c3ccccc3C2=O)cc1", "growth": "72.8% (inactive)"}, {"molecule": "COc1ccc(OC)c(NC(=O)c2cc3oc4ccccc4c3cc2O)c1", "growth": "83.3% (inactive)"}, {"molecule": "CCS(=O)(=O)OCCCl", "growth": "102% (inactive)"}, {"molecule": "COc1ccc(-c2csc(NC(=O)c3cc(O)c(O)c(O)c3)n2)cc1", "growth": "60.6% (inactive)"}, {"molecule": "CCCc1cc(=O)n2c(C(=O)Nc3ccccc3OC)c(C(=O)Nc3ccc(F)cc3)sc2n1", "growth": "52.7% [30 µM] (inactive)"}, {"molecule": "COc1cc(C2=NN(C(C)=O)C(c3ccc(OC(C)=O)cc3OC(C)=O)O2)c(OC(C)=O)c2ccccc12", "note": "(stereo not given)", "growth": "14.1% (inactive)"}]}, {"tested_on": "HCT-116 colon", "assay": "NCI-60 one-dose screen, 48 h (100 = growth as untreated, 0 = no growth, -100 = all killed)", "conditions": "10 µM unless noted", "values": [{"molecule": "NC(=O)NN=C(C1CC1)C1CC1", "growth": "102% (inactive)"}, {"molecule": "Clc1ccc(CCC(Cn2ccnc2)Sc2c(Cl)cccc2Cl)cc1", "note": "(stereo not given)", "growth": "23.2% (inactive)"}, {"molecule": "c1ccc(-c2nn[nH]n2)c(-c2ccc(CN3CCN(c4nsc5ccccc45)CC3)cc2)c1", "growth": "76.9% (inactive)"}, {"molecule": "COC1CC2CCC(C)C(O)(O2)C(=O)C(=O)N2CCCCC2C(=O)OC(C(C)CC2CCC(O)C(OC)C2)CC(=O)C(C)C=C(C)C(O)C(OC)C(=O)C(C)CC(C)/C=C/C=C/C=C1C", "note": "(stereo not given)", "growth": "49.5% (inactive)"}, {"molecule": "O=C(/C=C/c1ccc(Cl)cc1)c1ccccc1", "growth": "54% (inactive)"}, {"molecule": "O=C1OCCCCCCCCCC#Cc2ccccc21", "growth": "70.4% (inactive)"}, {"molecule": "O=C(OC[C@H]1O[C@H](OC(=O)c2cc(O)c(O)c(OC(=O)c3cc(O)c(O)c(O)c3)c2)[C@H](OC(=O)c2cc(O)c(O)c(OC(=O)c3cc(O)c(O)c(O)c3)c2)[C@@H](OC(=O)c2cc(O)c(O)c(OC(=O)c3cc(O)c(O)c(O)c3)c2)[C@@H]1OC(=O)c1cc(O)c(O)c(OC(=O)c2cc(O)c(O)c(O)c2)c1)c1cc(O)c(O)c(OC(=O)c2cc(O)c(O)c(O)c2)c1", "growth": "11.5% (inactive)"}, {"molecule": "NC(N)=N/N=C(/c1ccccc1)c1ccc(Cl)cc1", "growth": "24.9% (inactive)"}, {"molecule": "CC1(C)OC(=O)C(=Cc2ccccc2Br)C(=O)O1", "growth": "79.3% (inactive)"}, {"molecule": "CCOC(=O)/C(=C/c1ccccc1)C(=O)c1ccccc1", "growth": "39.4% (inactive)"}, {"molecule": "Cc1c(NCc2nnc3n(Cc4ccccc4)c(=O)c4c5c(sc4n23)CCCC5)c(=O)n(-c2ccccc2)n1C", "growth": "88.1% (inactive)"}, {"molecule": "C/C(=N/N=C(N)N)c1ccc(N)cc1", "growth": "103% (inactive)"}, {"molecule": "COc1cc2c(-c3nc4cc(Cl)c(F)cc4s3)cc(=O)oc2c(C)c1OC", "growth": "-2.68% (active)"}, {"molecule": "Cn1c(=O)c2nc(SCc3ccccc3)n(C)c2n(C)c1=O", "growth": "98.9% (inactive)"}, {"molecule": "O=C(/C(=C/c1ccc([N+](=O)[O-])cc1)c1ccccc1)c1ccccc1", "growth": "6.38% (active)"}, {"molecule": "CC(C)(C)c1ccc(C(O)CCCN2CCC(C(O)(c3ccccc3)c3ccccc3)CC2)cc1", "note": "(stereo not given)", "growth": "-100% (active)"}, {"molecule": "CCCCc1nc(Cl)c(CO)n1Cc1ccc(-c2ccccc2-c2nn[nH]n2)cc1", "growth": "102% (inactive)"}, {"molecule": "CCCCN(CCCC)CCCOC(=O)c1ccc(N)cc1", "growth": "58.4% (inactive)"}, {"molecule": "CO[C@H]1CC(O[C@@H]2/C(C)=C/C[C@@H]3C[C@@H](C[C@]4(CC[C@H](C)[C@@H](C5CCCCC5)O4)O3)OC(=O)[C@@H]3C=C(C)/C(=N/O)[C@H]4OC/C(=C\\C=C\\[C@@H]2C)[C@]43O)O[C@@H](C)C1O", "note": "(stereo not given in full)", "growth": "-95.6% (active)"}, {"molecule": "Cc1cc2c(C#N)n3c(c2cc1C)C(=O)C(c1ccccc1)Oc1ccccc1-3", "note": "(stereo not given)", "growth": "12.8% (inactive)"}, {"molecule": "Cc1ccc(C(C)C)cc1NC(=O)Nc1ccc([N+](=O)[O-])cc1", "growth": "-23.2% (active)"}, {"molecule": "CC/C=C\\C=C/C(=O)N/C=C/CC1Cc2cccc(O)c2C(=O)O1", "note": "(stereo not given)", "growth": "33.8% (inactive)"}, {"molecule": "Cc1cc(N2CCOCC2)nc(N2CCOCC2)n1", "growth": "92.2% (inactive)"}, {"molecule": "COc1cc(OC)c2cc(C(=O)O)c(=O)oc2c1", "growth": "103% (inactive)"}, {"molecule": "COc1cc(/C=C/C(=O)c2c(-c3ccc(F)cc3)nc3sc(C)nn23)cc(OC)c1OC", "growth": "14.7% (inactive)"}, {"molecule": "CC[C@@H]1OC(=O)[C@H](C)[C@@H](O[C@H]2C[C@@](C)(OC)[C@@H](O)[C@H](C)O2)[C@H](C)[C@@H](O[C@@H]2O[C@H](C)C[C@H](N(C)C)[C@H]2O)[C@](C)(O)C[C@@H](C)[C@@H]2N[C@@H](COCCOC)O[C@H]([C@H]2C)[C@]1(C)O", "growth": "85.6% (inactive)"}, {"molecule": "N#Cc1ccc(NC(=O)Nc2ccc(Oc3ccc(NC(=O)Nc4ccc(C#N)cc4)cc3)cc2)cc1", "growth": "5.73% (active)"}, {"molecule": "Nc1c2ccccc2nc2ccccc12", "note": "(tested in a mixture with another compound)", "growth": "13.6% (inactive)"}, {"molecule": "COc1cc2c(C#N)n3c(c2cc1OC)C(=O)C(c1ccccc1)Oc1ccccc1-3", "note": "(stereo not given)", "growth": "27.9% (inactive)"}, {"molecule": "CC[C@H](C)C(=O)O[C@H]1C[C@@H](C)C=C2C=C[C@H](C)[C@H](CC[C@@H]3C[C@@H](O)CC(=O)O3)[C@H]21", "growth": "51.7% (inactive)"}, {"molecule": "O=C(/C(=C/c1cccc([N+](=O)[O-])c1)c1ccccc1)c1ccccc1", "growth": "8.24% (active)"}, {"molecule": "NC(N)=NN=c1c(=O)c2ccccc2c1=O", "growth": "-37.8% (active)"}, {"molecule": "NS(=O)(=O)c1ccc(NC2=C(Cl)C(=O)c3ccccc3C2=O)cc1", "growth": "65% (inactive)"}, {"molecule": "COc1ccc(OC)c(NC(=O)c2cc3oc4ccccc4c3cc2O)c1", "growth": "106% (inactive)"}, {"molecule": "CCS(=O)(=O)OCCCl", "growth": "107% (inactive)"}, {"molecule": "COc1ccc(-c2csc(NC(=O)c3cc(O)c(O)c(O)c3)n2)cc1", "growth": "49.5% (inactive)"}, {"molecule": "CCCc1cc(=O)n2c(C(=O)Nc3ccccc3OC)c(C(=O)Nc3ccc(F)cc3)sc2n1", "growth": "27.2% [30 µM] (inactive)"}, {"molecule": "COc1cc(C2=NN(C(C)=O)C(c3ccc(OC(C)=O)cc3OC(C)=O)O2)c(OC(C)=O)c2ccccc12", "note": "(stereo not given)", "growth": "14.4% (inactive)"}]}]}
